From PubChem BioAssay (Tox21) come the findings set out here.

Assay [1] in a line: Caspase-3/7 induction in HepG2 cells by small molecules, qHTS assay (AID 1346978). Further: nearly all actives have a fitted effect of over 15% in size. In a few lines:
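Caspase-3/7 induction was measured by Caspase-Glo 3/7 luminescence (30 min, room temperature) after a 17 hr compound exposure of wild-type HepG2 cells seeded at 2,000 per well and pre-incubated 5 hr.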

The nature of assay [2]: Caspase-3/7 induction in CHO-K1 cells by small molecules, qHTS cell viability counter screen (AID 1346979). Further: nearly all actives have a fitted effect of over 35% in size. In outline: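 To flag cytotoxic compounds, treated CHO-K1 wild-type cells were given CellTiter-Fluor at 16hr and read fluorescently after 1hr at 37C; the caspase-3/7 luminescence was measured in these same wells.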
A short description of assay [3]: Caspase-3/7 induction in CHO-K1 cells by small molecules, qHTS assay (AID 1346980). Further: nearly all actives have a fitted effect of over 15% in size. In outline:
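Luminescent Caspase-Glo 3/7 read (30min, room temperature) quantified apoptosis induction. Cells were wild-type CHO-K1, treated with compound for 17hr at 37 C and 5% CO2.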
On the technique in general: In qHTS, concentration-response curves come from the screen itself.

Assay [4] in a line: Caspase-3/7 induction in HepG2 cells by small molecules, qHTS cell viability counter screen (AID 1346981). Further: series mostly up to about 92 µM; nearly all actives have a fitted effect of over 30% in size. In outline:
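CellTiter-Fluor fluorescence measured viability in the same wells used for Caspase-Glo 3/7. HepG2 (wild type) at 2,000 cells/well were pre-incubated 5 hr, dosed, and given reagent at 16 hr, with 1 hr further at 37C.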

Assay [5] concerns the target Voltage-gated inwardly rectifying potassium channel KCNH2 (Homo sapiens) (UniProt Q12809). Nature of the assay: Human Ether-a-go-go-Related Gene (hERG) channel small molecule antagonists: fluorescence cell-based qHTS assay (AID 1671200).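 Further: hERG-expressing U2OS cells given a thallium stimulus after FluxOR II dye loading; series mostly up to about 77 µM; nearly all actives have a fitted effect of over 50% in size.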 In outline:
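Measured: Tl+ flux via fluorescence (480/540 nm) in hERG-expressing U2OS cells after 1 h dye loading at room temperature.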
(In general: Block of hERG is tested as a sign of cardiac risk.)

Assay [6] deals with Nuclear receptor subfamily 1 group I member 2 (Homo sapiens) (UniProt O75469). Nature of the assay: Human pregnane X receptor (PXR) small molecule agonists, qHTS assay (AID 1346982). Further: nearly all actives have a fitted effect of over 35% in size. Further: potency means the concentration at half of the fitted maximal effect. In outline: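 Agonist mode: luminescence from ONE-Glo after 24 h compound exposure at 37C in HepG2 cells carrying hPXR-responsive CYP3A4 luciferase, plated in charcoal-stripped serum medium 5 h beforehand.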

Assay [7] addresses Acetylcholinesterase (Homo sapiens) (UniProt P22303). Nature of the assay: Acetylcholinesterase (AChE) small molecule antagonists: colormetric cell-based qHTS assay (AID 1347395; calls by dose curve; further: nearly all actives have a fitted effect of over 30% in size). In a few lines: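 Neuroblastoma line SH-SY5Y supplied the enzyme; cells were preincubated with compound for 30 min at 37 C and 5% CO2. Acetylthiocholine with DTNB was then added for 90 min at 37 C, and thiocholine was measured by colour.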

For assay [8] the target is unchanged. Put plainly: Acetylcholinesterase (AChE) small molecule antagonists: fluorescence cell-based qHTS assay (AID 1347398; calls by dose curve; further: nearly all actives have a fitted effect of over 50% in size). As to conditions: Potency: AChE activity. In a few lines:
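Cellular AChE activity read as thiocholine from acetylthiocholine hydrolysis, detected by Thiolite Green fluorescence at 490/520 nm after 40 min at room temperature. Compounds were pre-incubated 30 min at 37 C on adherent SH-SY5Y cells.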

Assay [9] shares this target. Put plainly: Acetylcholinesterase (AChE) small molecule antagonists: enzyme-based qHTS assay with human liver microsomes (AID 1347399; calls by dose curve; further: nearly all actives have a fitted effect of over 60% in size). Particulars: Potency: qHTS inhibition. In outline: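 Recombinant human AChE (50 mU/mL in the enzyme mix) and human liver microsomes (0.25 mg/mL final) were preincubated with compound and NADPH (0.25 mg/mL final) for 30 min at 37 C. Acetylthiocholine/DTNB was then added; thiocholine was read colorimetrically after 10 min at room temperature.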

Assay [10] concerns the target Cytochrome P450 2D6 (Homo sapiens) (UniProt P10635). Nature of the assay: Cytochrome P450 Family 2 Subfamily D Member 6 (CYP2D6) small molecule antagonists: luciferase reporter qHTS assay (AID 1671196). Further: nearly all actives have a fitted effect of over 50% in size. Further: potency means the concentration at half of the fitted maximal effect. On activity change, negative = inhibition: series mostly up to about 120 µM. In outline: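 CYP2D6 activity was followed as luminescence from its luciferin product after a 1 h NADPH-driven reaction at room temperature. Enzyme-substrate mix and compound were pre-incubated for 10 min, and the signal was read 20 min after adding detection reagent.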
A general note: In a reporter assay the amount or activity of a reporter protein is the signal.

Assay [11] addresses Cytochrome P450 2C19 (Homo sapiens) (UniProt P33261). Put plainly: Cytochrome P450 Family 2 Subfamily C Member 19 (CYP2C19) small molecule antagonists: luciferase reporter qHTS assay (AID 1671197). Further: nearly all actives have a fitted effect of over 65% in size. Further: potency means the concentration at half of the fitted maximal effect. On activity change, negative = inhibition: series mostly up to about 120 µM. In outline: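 P450-Glo CYP2C19 screening system; proluciferin substrate; DMSO compound stocks; 10 min RT preincubation; NADPH regeneration, 1 h at 37C; luciferin detection reagent, 20 min RT; luminescence as RLU.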

Assay [12] addresses Cytochrome P450 2C9 (Homo sapiens) (UniProt P11712). Nature of the assay: Cytochrome P450 Family 2 Subfamily C Member 9 (CYP2C9) small molecule antagonists: luciferase reporter qHTS assay (AID 1671198). Further: nearly all actives have a fitted effect of over 50% in size. Further: potency means the concentration at half of the fitted maximal effect. On activity change, negative = inhibition: series mostly up to about 120 µM. In a few lines: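 Enzyme-substrate mix preincubated with compound 10 min at room temperature; reaction started with NADPH regeneration solution, 1 h 37C. Luminescent luciferin product read after 20 min detection reagent.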

The target in assay [13] is Cytochrome P450 3A4 (Homo sapiens) (UniProt P08684). Put plainly: Cytochrome P450 Family 3 Subfamily A Member 4 (CYP3A4) small molecule antagonists: luciferase reporter qHTS assay (AID 1671201). In a few lines:
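Setup: enzyme-substrate mix, compound pin transfer, 10 min RT. Reaction: NADPH regeneration solution, 1 h RT. Readout: detection reagent stops turnover, luminescence measured after 20 min, expressed in relative luminescence units.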

Assay [14] deals with Acetylcholinesterase (Homo sapiens) (UniProt P22303). Put plainly: Acetylcholinesterase (AChE) small molecule antagonists: enzyme-based qHTS assay (AID 1347397; calls by dose curve; further: nearly all actives have a fitted effect of over 55% in size). As to conditions: Potency: AChE enzyme activity inhibition. In outline: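 Colorimetric DTNB readout of acetylthiocholine hydrolysis, 10 min at room temperature, after 30 min room-temperature exposure of 50 mU/mL recombinant human enzyme to compound; DMSO vehicle control.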

Assay [15] addresses Cytochrome P450 1A2 (Homo sapiens) (UniProt P05177). Nature of the assay: Cytochrome P450 Family 1 Subfamily A Member 2 (CYP1A2) small molecule antagonists: luciferase reporter qHTS assay (AID 1671199). Further: nearly all actives have a fitted effect of over 50% in size. Further: potency means the concentration at half of the fitted maximal effect. On activity change, negative = inhibition: series mostly up to about 120 µM. In outline: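 Luminescence from luciferin formed by CYP1A2 from a proluciferin substrate, read 20 min after detection reagent. Compound was pre-incubated 10 min with enzyme-substrate, and reaction started with NADPH regeneration solution for 1 h at room temperature; furafylline control.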

Values without a mark were called inactive. Inconclusive results are not listed. Activity calls are given as the source filed them. Unless noted, the call rests on the fitted dose curve; in most records, active means well fitted curve in the direction sought with a large enough effect in the repeat runs; inconclusive means weak or mixed curves; inactive means no such curve, though single readings can be large; an effect the other way counts as inactive or inconclusive.
On the % scale 0 is the no-effect control and ±100 the full control effect.

Sequence of Cytochrome P450 2C9 (Homo sapiens) (P11712 whole entry, looked up): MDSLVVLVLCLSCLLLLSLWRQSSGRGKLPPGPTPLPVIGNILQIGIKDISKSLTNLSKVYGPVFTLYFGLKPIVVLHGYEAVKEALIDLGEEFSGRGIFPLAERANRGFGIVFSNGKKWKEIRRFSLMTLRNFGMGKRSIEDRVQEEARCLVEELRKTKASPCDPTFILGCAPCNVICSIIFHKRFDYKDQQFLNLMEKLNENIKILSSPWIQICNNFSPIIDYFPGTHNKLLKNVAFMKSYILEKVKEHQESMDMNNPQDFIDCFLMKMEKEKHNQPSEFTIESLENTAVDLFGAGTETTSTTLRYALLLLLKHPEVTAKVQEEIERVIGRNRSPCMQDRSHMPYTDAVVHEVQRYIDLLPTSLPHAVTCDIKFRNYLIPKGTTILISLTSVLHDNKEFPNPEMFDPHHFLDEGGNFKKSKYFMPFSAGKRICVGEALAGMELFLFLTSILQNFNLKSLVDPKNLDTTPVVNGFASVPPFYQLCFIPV
Sequence of Cytochrome P450 3A4 (Homo sapiens) (P08684 whole entry, looked up): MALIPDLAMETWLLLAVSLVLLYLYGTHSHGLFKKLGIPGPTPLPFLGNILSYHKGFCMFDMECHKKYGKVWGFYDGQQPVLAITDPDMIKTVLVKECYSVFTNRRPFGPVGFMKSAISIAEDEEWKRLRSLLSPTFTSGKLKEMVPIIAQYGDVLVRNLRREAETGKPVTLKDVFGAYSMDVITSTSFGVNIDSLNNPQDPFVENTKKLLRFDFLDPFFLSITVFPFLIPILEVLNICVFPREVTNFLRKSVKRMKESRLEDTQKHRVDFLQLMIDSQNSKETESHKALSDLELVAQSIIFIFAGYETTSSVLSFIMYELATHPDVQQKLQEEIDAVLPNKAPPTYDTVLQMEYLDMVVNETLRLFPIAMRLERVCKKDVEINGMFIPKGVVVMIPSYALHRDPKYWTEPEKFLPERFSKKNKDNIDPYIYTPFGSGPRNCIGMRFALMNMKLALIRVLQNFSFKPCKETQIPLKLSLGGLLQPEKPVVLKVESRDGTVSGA
Sequence of Cytochrome P450 1A2 (Homo sapiens) (P05177 whole entry, looked up): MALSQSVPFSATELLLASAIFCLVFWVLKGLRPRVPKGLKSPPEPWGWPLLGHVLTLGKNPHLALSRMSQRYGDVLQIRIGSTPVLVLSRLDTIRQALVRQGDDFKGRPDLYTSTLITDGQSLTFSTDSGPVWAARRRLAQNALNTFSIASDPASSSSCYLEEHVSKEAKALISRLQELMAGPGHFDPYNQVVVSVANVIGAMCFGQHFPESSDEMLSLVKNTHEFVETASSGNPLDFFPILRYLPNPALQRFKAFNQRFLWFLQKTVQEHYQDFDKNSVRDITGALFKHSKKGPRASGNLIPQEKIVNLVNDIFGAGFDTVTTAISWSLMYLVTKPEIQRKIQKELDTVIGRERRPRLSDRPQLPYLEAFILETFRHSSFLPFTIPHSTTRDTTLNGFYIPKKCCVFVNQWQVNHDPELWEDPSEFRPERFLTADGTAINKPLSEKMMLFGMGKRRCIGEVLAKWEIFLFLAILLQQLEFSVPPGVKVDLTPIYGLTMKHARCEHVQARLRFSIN
Sequence of Acetylcholinesterase (Homo sapiens) (P22303 whole entry, looked up): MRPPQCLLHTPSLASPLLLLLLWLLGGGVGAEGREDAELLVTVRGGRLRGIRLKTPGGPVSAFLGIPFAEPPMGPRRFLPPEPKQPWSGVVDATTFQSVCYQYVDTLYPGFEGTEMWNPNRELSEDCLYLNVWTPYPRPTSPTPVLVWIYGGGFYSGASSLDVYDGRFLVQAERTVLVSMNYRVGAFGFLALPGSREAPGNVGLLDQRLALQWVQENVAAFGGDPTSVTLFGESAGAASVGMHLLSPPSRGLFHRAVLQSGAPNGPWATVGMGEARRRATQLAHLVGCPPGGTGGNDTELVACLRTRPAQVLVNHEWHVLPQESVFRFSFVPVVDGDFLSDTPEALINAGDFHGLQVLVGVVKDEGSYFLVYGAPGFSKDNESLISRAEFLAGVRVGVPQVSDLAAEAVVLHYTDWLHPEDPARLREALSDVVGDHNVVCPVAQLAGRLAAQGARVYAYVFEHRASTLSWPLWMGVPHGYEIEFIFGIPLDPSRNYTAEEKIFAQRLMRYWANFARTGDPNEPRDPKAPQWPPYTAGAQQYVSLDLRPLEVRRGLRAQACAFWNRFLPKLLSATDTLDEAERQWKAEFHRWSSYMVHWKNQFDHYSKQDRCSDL
Sequence of Voltage-gated inwardly rectifying potassium channel KCNH2 (Homo sapiens) (Q12809 whole entry, looked up): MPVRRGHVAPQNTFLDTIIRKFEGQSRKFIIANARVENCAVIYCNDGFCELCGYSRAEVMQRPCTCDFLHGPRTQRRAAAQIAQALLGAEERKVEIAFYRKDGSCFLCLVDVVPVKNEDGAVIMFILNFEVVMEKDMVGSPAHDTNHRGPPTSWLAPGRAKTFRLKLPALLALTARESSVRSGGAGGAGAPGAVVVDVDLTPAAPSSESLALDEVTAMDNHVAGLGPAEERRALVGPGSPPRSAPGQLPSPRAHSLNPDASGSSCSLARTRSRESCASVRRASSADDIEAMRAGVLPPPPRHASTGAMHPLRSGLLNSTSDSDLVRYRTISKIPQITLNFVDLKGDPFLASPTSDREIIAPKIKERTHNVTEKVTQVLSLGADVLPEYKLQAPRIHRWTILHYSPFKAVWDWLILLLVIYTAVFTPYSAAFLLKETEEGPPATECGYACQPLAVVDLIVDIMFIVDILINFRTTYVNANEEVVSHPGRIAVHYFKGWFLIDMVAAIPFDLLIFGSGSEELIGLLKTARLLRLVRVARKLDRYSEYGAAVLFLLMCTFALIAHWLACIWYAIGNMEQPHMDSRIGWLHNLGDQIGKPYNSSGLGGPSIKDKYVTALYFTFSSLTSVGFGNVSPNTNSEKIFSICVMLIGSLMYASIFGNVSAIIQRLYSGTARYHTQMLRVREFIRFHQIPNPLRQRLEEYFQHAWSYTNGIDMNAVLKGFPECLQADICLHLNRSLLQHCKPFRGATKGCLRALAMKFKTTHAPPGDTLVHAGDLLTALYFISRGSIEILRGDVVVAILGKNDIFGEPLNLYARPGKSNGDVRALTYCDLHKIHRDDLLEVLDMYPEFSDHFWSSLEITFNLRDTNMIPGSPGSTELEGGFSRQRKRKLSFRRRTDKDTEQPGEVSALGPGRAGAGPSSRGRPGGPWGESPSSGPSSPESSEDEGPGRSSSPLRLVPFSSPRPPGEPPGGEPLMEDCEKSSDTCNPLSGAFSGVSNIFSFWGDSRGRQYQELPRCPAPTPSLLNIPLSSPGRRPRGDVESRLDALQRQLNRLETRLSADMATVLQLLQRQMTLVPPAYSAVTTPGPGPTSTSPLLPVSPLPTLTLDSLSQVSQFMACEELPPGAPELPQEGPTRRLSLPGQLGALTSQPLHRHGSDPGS
Sequence of Cytochrome P450 2C19 (Homo sapiens) (P33261 whole entry, looked up): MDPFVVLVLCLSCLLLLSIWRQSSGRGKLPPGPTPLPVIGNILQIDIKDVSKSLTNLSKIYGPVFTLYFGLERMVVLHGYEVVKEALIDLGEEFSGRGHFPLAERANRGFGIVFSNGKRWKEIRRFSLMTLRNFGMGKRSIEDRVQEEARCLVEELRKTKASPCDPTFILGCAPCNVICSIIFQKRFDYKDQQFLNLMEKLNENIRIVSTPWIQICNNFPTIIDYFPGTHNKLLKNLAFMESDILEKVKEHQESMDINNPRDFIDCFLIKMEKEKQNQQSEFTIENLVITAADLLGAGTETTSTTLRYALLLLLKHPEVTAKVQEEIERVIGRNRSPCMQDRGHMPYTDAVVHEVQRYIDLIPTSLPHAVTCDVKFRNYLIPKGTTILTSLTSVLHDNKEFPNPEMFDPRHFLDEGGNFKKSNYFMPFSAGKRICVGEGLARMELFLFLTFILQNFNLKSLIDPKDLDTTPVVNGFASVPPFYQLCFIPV
Sequence of Nuclear receptor subfamily 1 group I member 2 (Homo sapiens) (O75469 whole entry, looked up): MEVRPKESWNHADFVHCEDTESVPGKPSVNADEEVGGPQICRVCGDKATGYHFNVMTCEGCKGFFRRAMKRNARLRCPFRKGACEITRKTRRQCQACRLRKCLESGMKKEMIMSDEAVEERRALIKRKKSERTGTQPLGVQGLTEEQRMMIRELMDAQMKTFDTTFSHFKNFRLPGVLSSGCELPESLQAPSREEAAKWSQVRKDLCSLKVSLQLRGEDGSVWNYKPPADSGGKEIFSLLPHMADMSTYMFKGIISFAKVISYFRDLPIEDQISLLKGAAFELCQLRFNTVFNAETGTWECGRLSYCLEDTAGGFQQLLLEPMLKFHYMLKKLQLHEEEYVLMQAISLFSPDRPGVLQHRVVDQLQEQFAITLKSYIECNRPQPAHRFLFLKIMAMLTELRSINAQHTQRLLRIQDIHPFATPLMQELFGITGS
Sequence of Cytochrome P450 2D6 (Homo sapiens) (P10635 whole entry, looked up): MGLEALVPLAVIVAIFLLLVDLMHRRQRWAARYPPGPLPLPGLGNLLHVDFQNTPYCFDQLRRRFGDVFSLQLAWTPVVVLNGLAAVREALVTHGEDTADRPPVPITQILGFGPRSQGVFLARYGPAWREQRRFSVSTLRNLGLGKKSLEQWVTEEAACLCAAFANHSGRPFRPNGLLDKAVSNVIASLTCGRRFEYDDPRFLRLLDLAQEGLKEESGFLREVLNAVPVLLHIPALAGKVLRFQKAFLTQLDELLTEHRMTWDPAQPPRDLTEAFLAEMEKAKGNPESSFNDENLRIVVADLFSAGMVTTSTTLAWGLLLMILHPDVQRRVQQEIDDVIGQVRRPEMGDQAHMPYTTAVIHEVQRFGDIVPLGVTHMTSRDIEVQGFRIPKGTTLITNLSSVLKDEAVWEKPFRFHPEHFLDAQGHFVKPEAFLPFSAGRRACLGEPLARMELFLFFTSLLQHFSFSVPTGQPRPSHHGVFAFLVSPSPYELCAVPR

In the case of `CC(=O)[O-].CC(=O)[O-].CC(=O)[O-].[Sb+3]`, the caspase activation in assay [1] was 1.01% [at 3.27 µM]. Moreover, the figures for the activity change, negative = cytotoxicity in assay [2] and in assay [4] were 4.75% [at 3.27 µM] and -0.0636% [at 3.27 µM], respectively. Also, the caspase-3/7 activation in assay [3] is -0.0038% [at 3.27 µM]. Moreover, the activity change, negative = inhibition in assay [5] was 0.0833% [at 2.72 µM].
As for `[Cl-].[Cl-].[Sn+2]`, the Potency result in assay [1], in assay [2], in assay [3], in assay [4] and in [5] was “inactive” each time.
`Cc1ccc(C)c2ccccc12`: the Potency entry in assay [1], in assay [3], in assay [4], in [6], in [7] and in assay [8] was “inactive” throughout. Moreover, the Potency entry in assay [9], in assay [10], in [11], in [12], in assay [5] and in assay [13] was “inactive” throughout.
Take `CCC(C)Nc1c([N+](=O)[O-])cc(C(C)(C)C)cc1[N+](=O)[O-]` (centres undefined): the Potency entry in assay [1], in [3], in assay [4], in [7], in assay [14] and in assay [8] was “inactive” each time. Further, the Potency result in assay [9] and in [13] was “inactive” in each case. The Potency in [6] is 24.3 µM (active); in assay [11], 25.2 µM (active); in [12], 35.6 µM (active); in assay [15], 31.7 µM (active).
`Cc1cc(C2CC2)nc(Nc2ccccc2)n1`: the Potency result in assay [1], in [3], in assay [4], in assay [7], in [14] and in assay [8] was “inactive” each time. Further, the Potency result in assay [9], in assay [5] and in assay [13] was “inactive” each time. Moreover, the Potency in assay [6] is 54.5 µM (active); in assay [11] it was 39.9 µM (active); in assay [12], 63.3 µM (active).
Take `CC1(C)C(C=C(Cl)Cl)C1C(=O)OC(C#N)c1ccc(F)c(Oc2ccccc2)c1` (centres undefined): the Potency entry in [1], in assay [3], in [4], in [6], in assay [7] and in assay [8] was “inactive” throughout. The Potency result in [9], in assay [15], in [5] and in assay [13] was “inactive” throughout. For the same compound, the Potency was 10 µM (active) in assay [11] and 3.17 µM (active) in assay [12].
As for `CC(C)C(Nc1ccc(C(F)(F)F)cc1Cl)C(=O)OC(C#N)c1cccc(Oc2ccccc2)c1` (centres undefined), the Potency result in assay [1], in assay [3], in assay [4], in assay [7], in assay [14] and in assay [8] was “inactive” in each case. Besides, the Potency result in assay [9] and in [5] was “inactive” throughout. For the same compound, the Potency is 13.8 µM (active) in assay [6], 9.01 µM (active) in [11] and 6.38 µM (active) in [12].
As to `CCO/N=C(\CC)C1=C(O)CC(c2c(C)cc(C)cc2C)CC1=O` (centres undefined), the Potency entry in [1], in assay [3], in assay [4], in assay [7], in [8] and in [9] was “inactive” each time. Also, the Potency result in assay [5] and in assay [13] was “inactive” each time. Besides, the Potency in [6] is 30.6 µM (active); in [10], 27.5 µM (active); in assay [11] it was 5.03 µM (active); in assay [12], 7.31 µM (active).
`O=Cc1ccccc1`: the Potency result in [1], in [3], in assay [4], in assay [6], in assay [7] and in [14] was “inactive” each time. Moreover, the Potency result in assay [8], in assay [9], in assay [11], in [12], in assay [15] and in assay [5] was “inactive” each time. For the same compound, in assay [13], the Potency result was “inactive”.
